± gives the standard deviation.
What was measured:
Details in all cases: modulator concentration 10 µM
[1] = test system: RAW-Dual (murine macrophage reporter line); assay: NF-kB reporter (SEAP) activity fold change vs agonist alone; higher = enhanced NF-kB activity
Procedure, shortened: (§1)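 Compound reached 10 μM final in each well by pin transfer, onto RAW-Dual murine macrophage reporter cells seeded at 50 000 per well in 384-well plates. After 1 hour at 37 °C, the cells were stimulated overnight with a PRR agonist. SEAP in the supernatant was read with QUANTI-Blue at 620 nm absorbance for NF-κB, and Lucia luciferase was read with QUANTI-Luc luminescence for IRF. Each signal was turned into fold change against the mean agonist-only control on the same plate, and two replicate plates were averaged with propagated errors.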

[2] = test system: RAW-Dual (murine macrophage reporter line); assay: IRF reporter (Lucia luciferase) activity fold change vs agonist alone; higher = enhanced IRF activity
Procedure, shortened: as §1

[3] = test system: RAW-Dual (murine macrophage reporter line); assay: viability score (confluency relative to resting cells, overnight) (fraction); higher = more viable, active = viable (0.7 or more)
Procedure, shortened: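 RAW-Dual macrophages in 384-well plates were incubated overnight with compound, final concentration 10 μM. Confluency images from IncuCyte were processed in IncuCyte software into two masks covering all imaged wells. The viability score is each well's confluency relative to resting cells, and a compound met the cutoff when both masks exceeded 70% of resting cells.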

[4] = agonist: CpG ODN 1826 0.5 ug/mL

SMILES | NF-kB reporter [1, 4] | NF-kB reporter ([1]; agonist: LPS 0.1 ug/mL) | NF-kB reporter ([1]; agonist: MPLA […]) | IRF reporter ([2]; agonist: 3'3'-cGAMP 10 ug/mL) | IRF reporter ([2]; agonist: LPS 0.1 ug/mL) | IRF reporter ([2]; agonist: MPLA […]) | viability score [3]
CCCCOc1cc(C(=O)NCCN(CC)CC)c2ccccc2n1.Cl | 0.759 ± 0.17 | 1.04 ± 0.18 | 1.04 ± 0.067 | 0.776 ± 0.039 | 1.41 ± 0.41 | 1.82 ± 0.14 | 0.93 (active)
CCOC(=O)[C@H](CCc1ccccc1)N[C@H]1CCc2ccccc2N(CC(=O)O)C1=O [Prestw-1129] | 1.13 ± 0.097 | 0.978 ± 0.079 | 0.941 ± 0.06 | 1.02 ± 0.045 | 1 ± 0.047 | 0.879 ± 0.087 | 0.994 (active)
Cc1occc1C(=O)NN=Cc1cc([N+](=O)[O-])ccc1O | 1.12 ± 0.11 | 0.959 ± 0.12 | 1.16 ± 0.079 | 0.681 ± 0.096 | 1.23 ± 0.095 | 1.27 ± 0.28 | 0.997 (active)
CCC(=O)Nc1cccc(NC(=O)c2ccc(F)cc2)c1 | 0.852 ± 0.066 | 0.906 ± 0.12 | 0.977 ± 0.092 | 0.99 ± 0.05 | 1.32 ± 0.092 | 1.39 ± 0.17 | 0.997 (active)
N=C(N)Nc1nc(-c2ccccc2)c(-c2ccccc2)s1 | 0.98 ± 0.2 | 1.23 ± 0.18 | 1.29 ± 0.1 | 1.27 ± 0.06 | 1.26 ± 0.22 | 1.33 ± 0.19 | 1 (active)
c1ccc(CCn2c3ccccc3c3nnc(SCCN4CCOCC4)nc32)cc1 | 0.859 ± 0.067 | 0.912 ± 0.11 | 1.01 ± 0.091 | 0.697 ± 0.042 | 1.2 ± 0.13 | 1.33 ± 0.18 | 1.01 (active)
COc1ccc(Br)c(C(=O)N2CCOCC2CO)c1 (centres undefined) | 0.922 ± 0.049 | 0.963 ± 0.095 | 1.03 ± 0.071 | 0.997 ± 0.098 | 1.36 ± 0.26 | 1.52 ± 0.51 | 0.951 (active)

From the supplement of paper PMC10646978
